The entries come from a sample that favours hits as a whole.
nsP2pro inh – blocks chikungunya virus nsP2 protease peptide cleavage. Potency, µM (highest dose often 24.9 µM), hits mostly inhibitors. FRET peptide cleavage, nsP2pro, fluorescence 1 h. Q8JUX6. 31,000 compounds, 1.1% hits; further: nearly all actives have a fitted effect of over 60% in size
Target sequence (Q8JUX6 whole entry, looked up): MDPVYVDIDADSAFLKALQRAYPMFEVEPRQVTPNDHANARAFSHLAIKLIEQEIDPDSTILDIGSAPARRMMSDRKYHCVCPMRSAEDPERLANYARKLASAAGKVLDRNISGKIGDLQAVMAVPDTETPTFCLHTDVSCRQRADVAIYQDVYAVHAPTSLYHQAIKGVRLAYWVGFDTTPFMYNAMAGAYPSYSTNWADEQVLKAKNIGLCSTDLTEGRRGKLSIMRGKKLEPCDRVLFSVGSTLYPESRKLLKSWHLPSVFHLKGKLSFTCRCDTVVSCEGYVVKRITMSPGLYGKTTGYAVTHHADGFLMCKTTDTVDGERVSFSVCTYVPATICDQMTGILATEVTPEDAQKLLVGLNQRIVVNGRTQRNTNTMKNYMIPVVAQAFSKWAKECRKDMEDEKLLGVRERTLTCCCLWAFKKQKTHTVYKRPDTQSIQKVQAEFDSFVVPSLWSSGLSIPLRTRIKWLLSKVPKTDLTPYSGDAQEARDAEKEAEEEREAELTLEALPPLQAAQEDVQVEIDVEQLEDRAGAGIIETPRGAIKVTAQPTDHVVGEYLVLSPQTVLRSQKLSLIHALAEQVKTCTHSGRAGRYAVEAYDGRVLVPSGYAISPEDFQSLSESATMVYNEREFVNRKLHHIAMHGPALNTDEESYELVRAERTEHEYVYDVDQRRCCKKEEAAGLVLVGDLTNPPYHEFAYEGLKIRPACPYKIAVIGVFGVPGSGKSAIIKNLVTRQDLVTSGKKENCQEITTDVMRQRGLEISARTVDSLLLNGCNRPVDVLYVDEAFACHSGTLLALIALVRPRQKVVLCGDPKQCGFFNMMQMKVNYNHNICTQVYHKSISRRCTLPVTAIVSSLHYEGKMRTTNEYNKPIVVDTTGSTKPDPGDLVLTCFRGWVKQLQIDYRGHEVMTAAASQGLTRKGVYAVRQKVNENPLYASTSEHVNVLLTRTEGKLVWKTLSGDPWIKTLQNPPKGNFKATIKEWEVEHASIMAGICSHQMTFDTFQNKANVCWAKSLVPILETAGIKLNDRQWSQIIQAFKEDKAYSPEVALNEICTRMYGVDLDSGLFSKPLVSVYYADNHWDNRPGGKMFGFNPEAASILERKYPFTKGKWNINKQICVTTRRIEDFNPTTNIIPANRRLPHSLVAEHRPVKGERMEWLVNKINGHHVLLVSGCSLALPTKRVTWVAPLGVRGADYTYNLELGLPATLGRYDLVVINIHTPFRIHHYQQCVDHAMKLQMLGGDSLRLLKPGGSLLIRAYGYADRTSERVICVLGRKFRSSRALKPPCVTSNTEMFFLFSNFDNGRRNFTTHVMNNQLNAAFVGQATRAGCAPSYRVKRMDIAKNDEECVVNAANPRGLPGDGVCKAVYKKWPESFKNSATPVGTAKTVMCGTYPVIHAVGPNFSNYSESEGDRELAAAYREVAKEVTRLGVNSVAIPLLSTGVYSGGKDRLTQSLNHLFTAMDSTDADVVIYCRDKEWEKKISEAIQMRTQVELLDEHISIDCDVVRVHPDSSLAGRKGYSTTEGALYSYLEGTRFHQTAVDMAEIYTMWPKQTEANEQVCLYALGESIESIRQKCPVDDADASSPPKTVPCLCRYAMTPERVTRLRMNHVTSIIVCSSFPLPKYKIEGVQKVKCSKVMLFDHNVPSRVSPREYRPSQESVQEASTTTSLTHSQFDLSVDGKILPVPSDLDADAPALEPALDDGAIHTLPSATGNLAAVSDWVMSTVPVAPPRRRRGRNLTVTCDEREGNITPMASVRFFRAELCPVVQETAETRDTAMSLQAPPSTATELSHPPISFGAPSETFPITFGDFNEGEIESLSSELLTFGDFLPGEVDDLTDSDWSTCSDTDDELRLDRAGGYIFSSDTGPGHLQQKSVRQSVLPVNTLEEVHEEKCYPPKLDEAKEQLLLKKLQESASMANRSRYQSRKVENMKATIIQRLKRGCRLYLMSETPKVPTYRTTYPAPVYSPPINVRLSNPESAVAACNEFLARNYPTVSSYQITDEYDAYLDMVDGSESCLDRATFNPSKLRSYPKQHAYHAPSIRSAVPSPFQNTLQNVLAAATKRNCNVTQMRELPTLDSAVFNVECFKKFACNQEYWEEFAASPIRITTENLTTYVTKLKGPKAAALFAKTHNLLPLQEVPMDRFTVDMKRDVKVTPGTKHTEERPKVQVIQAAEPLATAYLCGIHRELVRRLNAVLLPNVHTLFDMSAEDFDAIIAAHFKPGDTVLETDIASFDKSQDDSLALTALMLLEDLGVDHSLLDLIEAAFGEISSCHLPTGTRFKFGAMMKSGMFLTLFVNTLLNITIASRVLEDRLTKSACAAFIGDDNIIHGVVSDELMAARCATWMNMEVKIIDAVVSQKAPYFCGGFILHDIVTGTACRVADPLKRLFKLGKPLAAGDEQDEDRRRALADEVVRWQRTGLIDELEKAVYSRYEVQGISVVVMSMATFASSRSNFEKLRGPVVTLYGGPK
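Recombinant nsP2pro (150 nM) was preincubated with compound 15 min at room temperature in 10 mM Tris-HCl pH 8.0, 0.01% Tween 20. Peptide 2 FRET substrate (2.5 uM) was then added and fluorescence read after 1 h. Seven-point series, up to 25 uM.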
nsP2 cell sec – cell-based CHIKV nsP2 protease inhibition, secondary; Potency, µM (series often up to 51.1 µM), most hits filed as inhibitors; cell-based CHIKV nsP2 protease reporter assay; 450 compounds, 10% hits; shares compounds with nsP2pro inh; further: nearly all actives have a fitted effect of over 70% in size
NSP2 full ctr – inhibits full-length CHIKV NSP2 enzyme. shares compounds with nsP2pro inh. Full-length CHIKV NSP2 protease enzymatic counterscreen. Potency, µM (series often up to 50.7 µM), most hits filed as inhibitors. 410 compounds, 39% hits; further: nearly all actives have a fitted effect of over 65% in size
Furin counterscr – selectivity counter-screen for CHIKV nsP2 protease inhibitors: human furin. Recombinant human furin enzymatic counterscreen, fluorogenic substrate. Potency, µM (doses to about 50.6 µM), most hits filed as inhibitors. shares compounds with nsP2pro inh. 410 compounds, 6% hits. AID 1964102
NS23 peptide cs – selectivity test for CHIKV nsP2 protease inhibitors: endogenous NS2/3 peptide; shares compounds with nsP2pro inh; Purified CHIKV nsP2 protease, endogenous NS2/3 peptide cleavage; Potency, µM (doses to about 51 µM), most hits filed as inhibitors; 410 compounds, 34% hits; further: nearly all actives have a fitted effect of over 55% in size
Papain counter – selectivity counter-screen for CHIKV nsP2 protease inhibitors: papain | shares compounds with nsP2pro inh | 410 compounds, 5% hits | Potency, µM (titrated, usually from 51 µM), hits mostly inhibitors | AID 1964104 | purified papain protease activity, enzymatic inhibition
nsP2pro conf qHTS – CHIKV nsP2 protease inhibition, confirmatory qHTS; shares compounds with nsP2pro inh; CHIKV nsP2 protease enzymatic activity, qHTS; Potency, µM (top dose mostly 25.5 µM), actives largely listed as inhibitors; 410 compounds, 43% hits; AID 1964105; further: nearly all actives have a fitted effect of over 75% in size
HCV NS3 4A cs – selectivity counter-screen for CHIKV nsP2 protease inhibitors: HCV NS3/4A. 410 compounds, 20% hits. shares compounds with nsP2pro inh. HCV NS3/4A protease biochemical counterscreen. Potency, µM (doses to about 50.9 µM), usual class: inhibitors; further: nearly all actives have a fitted effect of over 55% in size
Each line names hits and unclear results; the compound was inactive in the other large screens (follow-up assays come after a bar, where shown); ! = a repeat was not active. The call rests on the fitted dose curve.

CC(C)=C1C/C=C(\C)CC/C=C(\C)CC1=O	none
NCCCC(=O)N1CCC2(CC1)CN(C(=O)c1ccc(Cl)cc1)CCO2	none
O=C1CCCC2=C1C(c1cccc(F)c1)N=C(Nc1nc3ccccc3o1)N2 (stereo not drawn)	none
COC(=O)[C@@H](O)[C@H]1[C@@]2(C)CC3(O)[C@@H](C(=O)[C@H]2O)[C@]24O[C@]25CC(=O)O[C@@H](c2ccoc2)[C@]5(C)CCC4[C@]13C (stereo partly drawn)	none
CC(C)CCNC(=O)[C@H](CC(C)C)NC(=O)[C@H]1O[C@@H]1C(=O)NCc1cccc(C#N)c1	nsP2pro inh 2.5µM | nsP2 cell sec inconclusive | NSP2 full ctr 6.5µM | Furin counterscr inactive | NS23 peptide cs 5.8µM | Papain counter 2.6µM | nsP2pro conf qHTS 2.5µM | HCV NS3 4A cs inactive
O=c1c2ccccc2[se]n1-c1ccccc1	nsP2pro inh 4.4µM | nsP2 cell sec inconclusive | NSP2 full ctr inconclusive | Furin counterscr 2.1µM | NS23 peptide cs 9.2µM | Papain counter inactive | nsP2pro conf qHTS 2.2µM | HCV NS3 4A cs 3.7µM
CC(=O)O[C@@H]1CC2C(C)(C)C(=O)C=C[C@]2(C)C2CC[C@@]3(C)[C@H](c4ccoc4)OC(=O)[C@H]4O[C@]43[C@@]21C (stereo partly drawn)	nsP2pro inh inconclusive | nsP2 cell sec inactive | NSP2 full ctr inconclusive | Furin counterscr inactive | NS23 peptide cs inactive | Papain counter inconclusive | nsP2pro conf qHTS inconclusive | HCV NS3 4A cs inactive
Cc1cn2nc(-c3cc(=O)n4cc(N5CCNC6(CC6)C5)ccc4n3)cc(C)c2n1	none
Cc1ccc(C)c(SC2CS(=O)(=O)c3ccccc32)c1 (stereo not drawn)	none
O=C(O)CCc1ccc(-c2cccs2)n1CC(=O)Nc1ccccc1C(F)(F)F	none | nsP2 cell sec inactive | NSP2 full ctr inactive | Furin counterscr inactive | NS23 peptide cs inactive | Papain counter inactive | nsP2pro conf qHTS inconclusive | HCV NS3 4A cs inactive
O=C(Nc1cncnc1)c1cccs1	none
CCOC(=O)[C@H]1O[C@@H]1C(=O)N[C@@H](CC(C)C)C(=O)NCCC(C)C	nsP2pro inh 8.8µM | nsP2 cell sec inactive | NSP2 full ctr 16µM | Furin counterscr inactive | NS23 peptide cs inconclusive | Papain counter 1.2µM | nsP2pro conf qHTS 8µM | HCV NS3 4A cs inactive
COc1ccc(NC(=O)/C=C\C(=O)N(c2ccc(C(C)C)cc2)C(C(=O)NCc2ccco2)c2ccc(F)cc2)cc1 (stereo not drawn)	none
N[C@@H](Cc1ccc(O)c(O)c1)C(=O)O	none
CN(C)c1cccc(-c2nccc(N3CCC(C(N)=O)CC3)n2)c1	none
CC(C)c1nnc(C2CN(C(=O)Cc3ccccc3Cl)CC23CCOCC3)o1 (stereo not drawn)	none
Cc1noc(-c2ccc(-c3noc(-c4ccc([N+](=O)[O-])c(C)c4)n3)cc2)n1	none
CCOc1ccc(NC(=O)c2cnc(N3CCCCC3)c3ccccc23)cc1	none
CC(=O)O[C@H]1C[C@@H](O)C(C)(C)C2C[C@@H](OC(C)=O)[C@]3(C)C(CC[C@@]4(C)[C@H](c5ccoc5)OC(=O)[C@H]5O[C@]543)[C@]21C (stereo partly drawn)	none
CC(C)CC(=O)N1[C@@H](c2ccco2)[C@@H](C(=O)O)C[C@]12CCCCNC2=O	nsP2pro inh inconclusive | nsP2 cell sec inactive
O=C(c1cccc(OC2CN(CC3CC=CCC3)C2)c1)N1CCCC1 (stereo not drawn)	none
S=C(NC1CCCCC1)N[C@H]1CO[C@H]2[C@@H]1OC[C@@H]2n1nnnc1-c1ccc2c(c1)OCO2	none
N[C@H](Cc1ccccc1)C(=O)Nc1ccc(Cl)cc1C(=O)c1ccc[nH]1	none
OC[C@H]1O[C@@H](OC/C=C/c2ccc(O)cc2)[C@H](O)[C@@H](O)[C@@H]1O	none
COc1ccc(-c2oc3cc(O)cc(O)c3c(=O)c2O)cc1	none
CNCC(=O)OCc1cccnc1N(C)C(=O)OC(C)[n+]1cnn(C[C@](O)(c2cc(F)ccc2F)[C@@H](C)c2nc(-c3ccc(C#N)cc3)cs2)c1 (stereo partly drawn)	none
O=C1Nc2ccccc2CC12CCN2Cc1ccc(OC(F)(F)F)cc1 (stereo not drawn)	none
CN(C)c1cccc(-c2nc(N3CCC(C(N)=O)CC3)ncc2F)c1	none
O=C(/C=C/c1ccco1)Nc1ccc(F)cc1	nsP2pro inh 6.3µM | nsP2 cell sec inactive
COCCN1C(=O)CO[C@H]2CN(c3ncccn3)C[C@H]21	nsP2pro inh 7.94µM | nsP2 cell sec inactive | NSP2 full ctr 33.5µM | Furin counterscr inconclusive | NS23 peptide cs inconclusive | Papain counter inactive | nsP2pro conf qHTS 16.3µM | HCV NS3 4A cs inconclusive

Screens deposited in PubChem by National Center for Advancing Translational Sciences (NCATS).
